From PubChem
HT1080 IDH1KD tx – toxicity to HT-1080 IDH1 knockdown cells (counter line); HT-1080 IDH1 knockdown viability, ATP luminescence, 48 h; Potency, µM (doses to about 46.1 µM), inactives show at the top dose activity, negative = toxicity, actives largely listed as cytotoxic; hit rate 2% among 360,000;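 further: potency means the concentration at half of the fitted maximal effect; 0% = DMSO wells and -100% = cell-free medium wells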
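Luminescent ATP read-out (CellTiter-Glo, 10 min at room temperature) after 48 h compound exposure at 37 °C gave viability of IDH1-knockdown HT-1080 cells. Activity was normalised to DMSO and cell-free wells, then fitted as concentration-response curves.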
TDP1 cell CPT – DT40-hTDP1 cell growth loss with CPT; Potency, µM (titrated, usually from 46.2 µM), without a hit: at the highest dose activity change, negative = growth inhibition, hits mostly inhibitors; hit rate 12% among 420,000; chicken DT40 Tdp1-/-;hTDP1 cells + 20 nM CPT, ATP luminescence, 48 h; further: potency means the concentration at half of the fitted maximal effect; nearly all actives have a fitted effect of over 55% in size
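Chicken DT40 Tdp1-/- cells stably complemented with human TDP1 were seeded at 400 cells/well in medium containing 20 nM camptothecin, exposed to pin-transferred compounds, and grown at 37 °C for at least 48 hr. Viability was read as ATP luminescence.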
TDP1 cell noCPT – qHTS for Inhibitors of human tyrosyl-DNA phosphodiesterase 1 (TDP1): qHTS in cells in absence of CPT. Potency, µM (series often up to 46.2 µM), for inactives: at the highest dose activity change, negative = growth inhibition, actives largely listed as inhibitors. AID 686978, 2013. DT40 Tdp1-/- hTDP1 cells, no CPT, ATP luminescence, 48 h. hit rate 15% among 420,000; further: potency means the concentration at half of the fitted maximal effect; nearly all actives have a fitted effect of over 55% in size
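Readout: luminescence from CellTiter-Glo after 30 min in the dark at RT. Cells: DT40 Tdp1-/- with stable hTDP1, 400/well. Exposure: compounds alone, ≥48 hr, 37 °C.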
IL1B secr inh – inhibitors of inflammasome signaling (IL-1 beta secretion); THP-1 LPS/ATP IL-1B secretion, AlphaLISA, 16 h; active compounds read low; activity change, % at 57.5 µM; AID 743279; hit rate 4.7% among 360,000; in the data active means activity change below about -50%; inconclusive means mostly about -30% to -49%
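THP-1 cells pretreated 1 hr with compounds (up to 57.5 uM final), then stimulated with LPS (250 ng/mL final) plus ATP (1.25 mM final); secreted IL-1B measured by AlphaLISA after 16 hr, decreased signal indicating inhibition.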
HT1080-NT tox – kills 2HG-producing HT-1080-NT fibrosarcoma cells. HT-1080-NT fibrosarcoma viability, CellTiter-Glo ATP luminescence, 48 h. Potency, µM (titrated, usually from 46.1 µM), for inactives: top-dose activity, negative = less viability, most hits filed as cytotoxic. hit rate 1.6% among 360,000;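 further: NT is the 2HG producing partner of a matched IDH1 knockdown line; potency means the concentration at half of the fitted maximal effect; 0% = DMSO-treated cells and -100% = media-only wells without cells; nearly all actives have a fitted effect of over 55% in size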
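Viability by CellTiter-Glo luminescence after 48 h compound exposure at 37C of HT-1080-NT cells (750/well, RPMI, 5% FBS). % activity scaled between DMSO wells and medium-only wells, then curve-fitted and categorized by curve class.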
Starred values were filed as active, the others as inactive; ? = inconclusive; nt = no result shown. The list is not random: actives were taken first. Their share in the collection is about 19%. Unless noted, the call rests on the fitted dose curve; in most records, active means well fitted curve in the direction sought with a large enough effect; inconclusive means small, poorly fitted or top-dose-only effect, or another doubt; inactive means no such curve, though single readings can be large; an effect the other way counts as inactive or inconclusive. Unless noted, on the % scale 0 is the no-effect control and ±100 the full control effect.

SMILES | HT1080 IDH1KD tx | TDP1 cell CPT | TDP1 cell noCPT | IL1B secr inh | HT1080-NT tox
CCN(CC)S(=O)(=O)c1ccc(NC(=O)NCc2noc3ccc(C)cc23)cc1 | nt | 20.6µM* | 23.1µM* | nt | nt
CC(NCc1cc(Br)ccc1OCC(N)=O)C12CC3CC(CC(C3)C1)C2 (stereo not drawn) | -21.1% | ? | 18.4µM* | -61.2* | -19.7%
C=CCOc1c(Br)cc(CNCCCN2CCOCC2)cc1OC | -8.2% | -27.8% | ? | 3.8 | -15.5%
Cc1noc(Cn2c(=O)c3ccccc3n(CC(=O)Nc3ccccc3C(F)(F)F)c2=O)n1 | nt | 17.3% | -20.7% | nt | nt
O=C(CN1C(=O)/C(=C/c2ccc(Cl)cc2)SC1=S)NC1C=CS(=O)(=O)C1 (stereo not drawn) | -1.9% | 6.51µM* | 5.8µM* | -21.0 | 1.3%
Cc1ccccc1/C=C1\SC(=S)N(/N=C/c2cc([N+](=O)[O-])ccc2O)C1=O | -14.4% | ? | ? | -7.5 | -2.6%
CCOC(=O)c1c(C)c(C(=O)NCCOC)c(C)n1CC | -0.7% | -1.5% | 0.4% | 16.8 | 7.4%
CC1CCCC(C)N1C(=O)COC(=O)c1cncc(Br)c1 (stereo not drawn) | 15.4% | -23.0% | -7.7% | 14.5 | -2.2%
COC(=O)c1ccc(C(C(=O)NCc2ccccc2)N(Cc2ccco2)C(=O)c2cnccn2)cc1 (stereo not drawn) | -3.2% | -14.7% | -24.8% | -59.2* | -3.1%
CCn1c(=O)cc(SCC(=O)NCCc2ccc(OC)cc2OC)c2ccccc21 | nt | ? | 23.1µM* | nt | nt
COC(=O)CC1N(S(=O)(=O)c2ccc(C)cc2)c2ccccc2C1(C(=O)OC)C(=O)OC (stereo not drawn) | 3.1% | 25.9µM* | ? | 21.0 | 2.6%
CCc1c(-c2ccccc2)ncn1Cc1cccc(-c2ccccc2)c1 | ? | 8.2µM* | 8.2µM* | -21.8 | ?
Cc1cc(C=O)c(O)cc1O | 0.0% | -13.4% | -14.6% | 27.7 | 0.4%
CCC(=O)N1CCCC(C(=O)Nc2nc3ccccc3[nH]2)CC1 (stereo not drawn) | 19.7% | -4.7% | -4.0% | 17.9 | 23.2%
O=C(Cc1cccs1)Nc1nc(-c2cccnc2)cs1 | 0.8% | 16.4µM* | 8.2µM* | 3.9 | 3.9%
COc1ccc(C(=O)OCCN2CCN(C3=NS(=O)(=O)c4ccccc43)CC2)cc1OC | 2.7% | -23.5% | -23.8% | 26.4 | -4.1%
Cc1ccc(N(CC(=O)NCc2ccccc2)C(=O)c2csnn2)c(C)c1 | 2.5% | -5.1% | -13.3% | 3.3 | -3.4%
COC(=O)c1ccc(Oc2cc(C)nc(SC)n2)cc1 | 5.8µM* | 4.11µM* | 2.91µM* | 0.0 | ?
O=[N+]([O-])c1cccc(-c2ccc3nnc(SCc4cccnc4)n3n2)c1 | 13.1% | -24.0% | -16.2% | 6.8 | 5.3%
C#CCn1c(=NC(=O)c2cc(-c3cccs3)nc3ccccc23)sc2cc(S(N)(=O)=O)ccc21 | 25.9µM* | ? | ? | 16.1 | ?
N#Cc1ccc(C(=O)N2CCCC(c3cc(C(=O)NCc4cccnc4)no3)C2)cc1 (stereo not drawn) | 2.9% | ? | ? | 17.5 | ?
Nc1nnc(/C=C/c2ccccc2)s1 | -1.3% | 10.9% | -3.6% | -2.0 | -7.6%
CCCCCC(=O)N1C[C@@H](n2cc(C3CC3)nn2)[C@H](O)C[C@@H]1c1ccc(Cl)cc1 | -16.7% | 16.4µM* | 20.6µM* | 23.2 | -11.5%
Cc1c(C(=O)Nc2ccccc2)cnn1-c1ccccc1 | -0.9% | -2.7% | -28.6% | ? | -14.9%
Cc1cccc(-c2cccc3nccn23)c1 | 0.0% | ? | ? | 4.9 | 2.5%
C/C(=N\NC(=O)c1ccccc1F)c1ccc2c(c1)Nc1ccccc1S2 | ? | 5.8µM* | 23.1µM* | ? | -28.4%
